High-throughput results: PubChem BioAssay, National Center for Advancing Translational Sciences (NCATS)
Pf growth 48h – P. falciparum growth inhibition at 48 hours (one generation); Potency, µM (titrated, usually from 28.7 µM), most hits filed as inhibitors; P. falciparum luciferase growth in erythrocytes, 48 h; 310,000 compounds, 5.9% hits
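Read-out is firefly luciferase luminescence from an integrated reporter in P. falciparum, so falling signal marks reduced parasite growth. Infected erythrocytes were at 2% hematocrit and 0.1% parasitemia (final) in Albumax-supplemented RPMI 1640.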
Pf growth 96h – inhibits malaria parasite growth, 96 h; P. falciparum luciferase reporter growth, 96 h; Potency, µM (series often up to 28.7 µM), actives largely listed as inhibitors; 320,000 compounds, 6.9% hits
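Cell-based qHTS: luciferase-tagged P. falciparum in erythrocytes (2% hematocrit, 0.05% parasitemia final) incubated with compounds for 96 hours, 37 C, 5% CO2; luciferase detection reagent then added and luminescence measured.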
AMA1-RON2 inh – disrupts binding of P. falciparum AMA1 to RON2. 360,000 compounds, 0.2% hits. Potency, µM (top dose mostly 58.2 µM), hits mostly inhibitors. AlphaScreen AMA1-biotinylated RON2 peptide binding. AID 720542; also: nearly all actives have a fitted effect of over 45% in size
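AMA1 (3D7) with his tag at 25 nM final met compounds first, then biotinylated RON2 peptide at 25 nM; detection used donor plus acceptor beads, 10 µg/mL apiece, read by AlphaScreen after 30 min at room temperature.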
Cycloheximide cs – counter-screen for Shiga toxin inhibitors: cycloheximide protein synthesis inhibition; cell reporter, cycloheximide protein synthesis inhibition counterscreen; max response, %; 300,000 compounds, 12% hits; in the data active = max response mostly above about 13%, no sharp cut-off; inactive = mostly below about 14%; also: read at 38.3 µM for the half of the compounds with a filed dose
Shiga inhibitor – inhibitors of Shiga toxin in Vero cells; Vero cells, Shiga toxin protein synthesis inhibition reporter; 290,000 compounds, 9.2% hits; inhibition, % at 38.7 µM; in the data active = inhibition mostly above about 28%, no sharp cut-off; inactive = mostly below about 43%
SARS PLP yeast – inhibitors of SARS-CoV papain-like protease in yeast. 330,000 compounds, 0.19% hits. Potency, µM (doses to about 32.9 µM), most hits filed as activators. S. cerevisiae expressing SARS-CoV PLpro, growth rescue; calls by dose curve; also: nearly all actives have a fitted effect of over 55% in size
A number is an active result. Compounds with a hit are over-represented: about 19% of the library has one in this group of screens. Unless noted, calls follow the shape of the dose curve; as a rule, active = well fitted curve in the direction sought with a large enough effect; inconclusive = small, poorly fitted or top-dose-only effect, or another doubt; inactive = no such curve, though single readings can be large; an effect the other way counts as inactive or inconclusive.

`O=[N+]([O-])c1ccc2cn(-c3ccccc3)nc2c1` gave Pf growth 48h inactive, Pf growth 96h inactive, AMA1-RON2 inh inactive, Cycloheximide cs 54, Shiga inhibitor 52 and SARS PLP yeast inactive.
`CS(=O)(=O)N(CC(=O)O)Cc1cccc(CN(CC(=O)O)S(C)(=O)=O)c1` gave Pf growth 48h inactive, Pf growth 96h inconclusive, AMA1-RON2 inh inactive, Cycloheximide cs inactive, Shiga inhibitor inactive and SARS PLP yeast inactive.
Screening O=C(COC(=O)C12CC3CC(CC(C3)C1)C2)NNC(=O)c1ccccc1 returned AMA1-RON2 inh inactive and SARS PLP yeast inactive.
`Cc1cccc(N(CC(=O)NCc2ccco2)S(=O)(=O)c2ccccc2)c1` gave AMA1-RON2 inh inactive.
Screening CC(C)N1CC(COc2ccc(Cl)cc2Cl)OC1=O (centres undefined) returned Pf growth 48h inactive, Pf growth 96h inactive, AMA1-RON2 inh inactive, Cycloheximide cs inactive, Shiga inhibitor inactive and SARS PLP yeast inactive.
`O=C(Nc1nccs1)c1cc(-c2ccccn2)nc2c(Cl)cccc12` gave Pf growth 48h inactive, Pf growth 96h inconclusive, AMA1-RON2 inh inactive, Cycloheximide cs inactive, Shiga inhibitor inactive and SARS PLP yeast inactive.
Screening O=C(Nc1ccc(Cl)cn1)c1ccc(-c2ccc(Cl)c(Cl)c2)o1 returned AMA1-RON2 inh inactive.
`C[C@]12C(=O)N(c3cccc(F)c3)C(=O)N1[C@H]1c3ccccc3OC[C@@H]1[C@H]2c1ccccc1` gave AMA1-RON2 inh inactive and SARS PLP yeast inactive.
CC(NC(=O)c1cc(F)c(F)cc1Cl)C1CC2CCC1C2 (centres undefined) was read as Pf growth 48h inactive, Pf growth 96h inactive, AMA1-RON2 inh inactive, Cycloheximide cs inactive, Shiga inhibitor inactive and SARS PLP yeast inactive.
CCCc1cc(-c2[nH]ncc2-c2ccc3c(c2)OCCCO3)c(O)cc1O was read as Pf growth 48h inconclusive, Pf growth 96h 13µM, AMA1-RON2 inh inactive, Cycloheximide cs inactive, Shiga inhibitor inactive and SARS PLP yeast inactive.
NS(=O)(=O)c1ccc(CNC(=S)NC2CC2)cc1 was read as Pf growth 48h inactive, Pf growth 96h 2.08µM, AMA1-RON2 inh inactive, Cycloheximide cs inactive, Shiga inhibitor inactive and SARS PLP yeast inactive.
Screening O=c1[nH]nc(Cc2ccc3ccccc3n2)c2ccccc12 returned Pf growth 48h inactive, Pf growth 96h inactive, AMA1-RON2 inh inactive, Cycloheximide cs 28.3, Shiga inhibitor 35.8 and SARS PLP yeast inactive.
For Cc1[nH]c(-c2ccc(F)cc2)cc1C(=O)N1CCN(c2ccccc2)CC1 the results were Pf growth 48h inactive, Pf growth 96h inactive, AMA1-RON2 inh inactive, Cycloheximide cs inactive, Shiga inhibitor inactive and SARS PLP yeast inactive.
For CC(C)(O)c1[nH]c2cc(C(F)(F)F)ccc2c1C(C)(C)O the results were Pf growth 48h inactive, Pf growth 96h inactive, AMA1-RON2 inh inactive, Cycloheximide cs inactive, Shiga inhibitor 37 and SARS PLP yeast inactive.
Screening Cn1c(N)c(C(=O)COC(=O)C2CCC(C(C)(C)C)CC2)c(=O)n(C)c1=O (centres undefined) returned Pf growth 48h 13.1µM, AMA1-RON2 inh inactive, Cycloheximide cs inactive, Shiga inhibitor inactive and SARS PLP yeast inactive.
`CN(C)c1cc(N/N=C\c2ccccc2)nc(N(C)C)n1` gave Pf growth 48h inconclusive, Pf growth 96h inactive, AMA1-RON2 inh inactive, Cycloheximide cs inactive, Shiga inhibitor inactive and SARS PLP yeast inactive.
Screening COc1ccc(C)cc1S(=O)(=O)N1CCCC(C(=O)N2CCN(c3ccccc3F)CC2)C1 (centres undefined) returned Pf growth 48h 10µM, Pf growth 96h inconclusive, AMA1-RON2 inh inactive, Cycloheximide cs inactive, Shiga inhibitor inactive and SARS PLP yeast inactive.
Cc1cc(C)c2c(-n3cccc3)nn(CC#N)c2n1 was read as Pf growth 48h inactive, Pf growth 96h inconclusive, AMA1-RON2 inh inactive, Cycloheximide cs inactive, Shiga inhibitor inactive and SARS PLP yeast inactive.
`COc1ccc(OC)c(-c2csc(NC(=O)c3ccccc3F)n2)c1` gave Pf growth 48h inactive, Pf growth 96h inconclusive, AMA1-RON2 inh inactive, Cycloheximide cs inactive, Shiga inhibitor inactive and SARS PLP yeast inactive.
Screening CCn1c(=O)c(C(=O)NCCN2CCCCC2)c(O)c2ccccc21 returned Pf growth 48h 8.3µM, Pf growth 96h inactive, AMA1-RON2 inh inactive, Cycloheximide cs inactive, Shiga inhibitor inactive and SARS PLP yeast inactive.
CCN(CC)CCNC(=O)c1c(O)c2cccc3c2n(c1=O)CCC3 was read as Pf growth 48h 1.9µM, AMA1-RON2 inh inactive, Cycloheximide cs inactive, Shiga inhibitor inactive and SARS PLP yeast inactive.
COc1ccccc1NS(=O)(=O)c1cc(NC(=O)C(C)NC(N)=O)ccc1N1CCCC1 (centres undefined) was read as Pf growth 48h inconclusive, Pf growth 96h inconclusive, AMA1-RON2 inh inactive and SARS PLP yeast inactive.
For O=C(OC[C@@H](O)CO)c1ccccc1Nc1ccnc2cc(Cl)ccc12 the results were Pf growth 48h inconclusive and Pf growth 96h 1.6µM.
Screening Cc1ccc(NC(=O)NNC(=O)c2ccccc2)cc1 returned Pf growth 48h inactive, Pf growth 96h inactive, AMA1-RON2 inh inactive, Cycloheximide cs 22, Shiga inhibitor 44 and SARS PLP yeast inactive.
`CSCCC(C(=O)N1CC2(C)CC1CC(C)(C)C2)N1C(=O)c2ccccc2C1=O` (centres undefined) gave Pf growth 48h inactive, Pf growth 96h 13.1µM, AMA1-RON2 inh inactive, Cycloheximide cs inactive, Shiga inhibitor inactive and SARS PLP yeast inactive.
For CC(=O)Nc1cc(-c2ccccc2)nn1Cc1ccc(Cl)cc1 the results were Pf growth 48h inactive, Pf growth 96h inactive, AMA1-RON2 inh inactive, Cycloheximide cs inactive, Shiga inhibitor inactive and SARS PLP yeast inactive.
CC(C)(C)c1ccc(N2C[C@@H](COc3ccc(C(=O)O)cc3)CC2=O)cc1 was read as Cycloheximide cs inactive and Shiga inhibitor inactive.
`Cc1ccc(C(=O)C2CC2)cc1C` gave AMA1-RON2 inh inactive.
For Cc1cc(NC(=O)c2ccc(N3CCCC3)c([N+](=O)[O-])c2)no1 the results were Pf growth 48h inconclusive, Pf growth 96h inconclusive, AMA1-RON2 inh inactive, Cycloheximide cs 20.0, Shiga inhibitor inactive and SARS PLP yeast inactive.
COc1cccc(NC(=S)N2CCN(S(=O)(=O)c3ccc(F)cc3)CC2)c1 was read as Pf growth 48h 1.9µM, Pf growth 96h inconclusive, AMA1-RON2 inh inactive, Cycloheximide cs inactive, Shiga inhibitor inactive and SARS PLP yeast inactive.
For COc1ccccc1/C=N/N1C(=O)C2C3C=CC(CC3)C2C1=O (centres undefined) the results were Pf growth 48h inconclusive, Pf growth 96h inactive, AMA1-RON2 inh inactive, Cycloheximide cs inactive, Shiga inhibitor inactive and SARS PLP yeast inactive.
For COc1ccc(OCc2csc(N)n2)cc1 the results were Pf growth 48h inactive, Pf growth 96h inactive, AMA1-RON2 inh inactive, Cycloheximide cs 36, Shiga inhibitor 86 and SARS PLP yeast inactive.
COc1ccc(/C=C2\SC(=S)N(CC(=O)NCCO)C2=O)cc1 was read as Pf growth 48h inactive, Pf growth 96h inconclusive, AMA1-RON2 inh inactive, Cycloheximide cs 21, Shiga inhibitor inactive and SARS PLP yeast inactive.
For COC(=O)[C@]1(C)N[C@H](CN(C)S(=O)(=O)c2ccc(OC)cc2)[C@@H]2C(=O)N(C)C(=O)[C@@H]21 the results were AMA1-RON2 inh inactive and SARS PLP yeast inactive.
